miR-21 reporter = qHTS Assay for Modulators of miRNAs and/orActivators of miR-21; 340,000 tested, under 10 active; HeLa miR-21 FLuc reporter, luciferase, 48 h; Potency, µM (titrated, usually from 38.3 µM), without a hit: at the highest dose activity change, positive = activation, most hits filed as activators;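 further: % of control where 0% means no effect; miR-21 action dims this reporter so a rising signal means less miR-21 action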
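Using DMEM plus 10% FBS, HeLa miR-21-FLuc cells are incubated with test compounds (final up to about 40uM) for 48 hours; firefly luciferase signal is then imaged following reagent-mediated lysis.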
DT40 TDP1 CPT = qHTS for Inhibitors of human tyrosyl-DNA phosphodiesterase 1 (TDP1): qHTS in cells in presence of CPT; chicken DT40 Tdp1-/-;hTDP1 cells + 20 nM CPT, ATP luminescence, 48 h; Potency, µM (highest dose often 46.2 µM), without a hit: at the top dose activity change, negative = growth inhibition, hits mostly inhibitors; actives 12% (n = 420,000); further: potency means the concentration at half of the fitted maximal effect; on the % scale 0 is the no-effect control and ±100 the full control effect; nearly all actives have a fitted effect of over 55% in size
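Chicken DT40 Tdp1-/- cells stably complemented with human TDP1 were seeded at 400 cells/well in medium containing 20 nM camptothecin, exposed to pin-transferred compounds, and grown at 37 °C for at least 48 hr. Viability was read as ATP luminescence.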
TDP1 inh = qHTS Assay for Inhibitors of Tyrosyl-DNA Phosphodiesterase (TDP1) | Tyrosyl-DNA phosphodiesterase 1 (Homo sapiens), Q9NUW8 | recombinant TDP1, AlphaScreen DNA substrate cleavage | actives 0.28% (n = 350,000) | Potency, µM (titrated, usually from 130 µM), for inactives: top-dose activity change, negative = inhibition, most hits filed as inhibitors; further: potency means the concentration at half of the fitted maximal effect; on the % scale 0 is the no-effect control and ±100 the full control effect; nearly all actives have a fitted effect of over 40% in size
Target sequence (Q9NUW8 whole entry, looked up): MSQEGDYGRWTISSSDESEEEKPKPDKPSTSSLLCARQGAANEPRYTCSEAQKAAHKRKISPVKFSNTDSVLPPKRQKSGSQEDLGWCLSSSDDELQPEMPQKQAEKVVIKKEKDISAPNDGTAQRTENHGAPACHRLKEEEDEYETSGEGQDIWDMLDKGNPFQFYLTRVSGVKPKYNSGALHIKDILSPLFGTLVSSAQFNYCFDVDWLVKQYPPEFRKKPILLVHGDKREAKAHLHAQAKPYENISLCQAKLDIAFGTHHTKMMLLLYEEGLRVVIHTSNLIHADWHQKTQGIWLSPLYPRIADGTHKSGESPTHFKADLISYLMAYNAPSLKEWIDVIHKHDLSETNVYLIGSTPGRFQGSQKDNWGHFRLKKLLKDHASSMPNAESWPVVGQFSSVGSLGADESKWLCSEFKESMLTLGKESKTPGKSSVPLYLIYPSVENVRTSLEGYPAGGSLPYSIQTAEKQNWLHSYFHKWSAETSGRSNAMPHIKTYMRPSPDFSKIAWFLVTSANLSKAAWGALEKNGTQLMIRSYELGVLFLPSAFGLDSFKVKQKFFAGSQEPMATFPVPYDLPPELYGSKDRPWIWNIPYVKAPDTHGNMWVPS
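Steps: enzyme plus compound, 15 min RT; add biotin/phosphotyrosine-FITC oligonucleotide (15 nM final), react 5 min; add donor/acceptor beads (10 ug/ml final), 10 min; read AlphaScreen. Tdp1 at 1 nM final.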
TDP1 cell noCPT = qHTS for Inhibitors of human tyrosyl-DNA phosphodiesterase 1 (TDP1): qHTS in cells in absence of CPT; DT40 Tdp1-/- hTDP1 cells, no CPT, ATP luminescence, 48 h; Potency, µM (top dose mostly 46.2 µM), for inactives: at the top dose activity change, negative = growth inhibition, hits mostly inhibitors; actives 15% (n = 420,000); further: potency means the concentration at half of the fitted maximal effect; on the % scale 0 is the no-effect control and ±100 the full control effect; nearly all actives have a fitted effect of over 55% in size
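Growth kinetics read by CellTiter-Glo luminescence after ≥48 hr at 37 °C. Cells: DT40 Tdp1-/- stably carrying human TDP1, 400 per well, compound exposure in the absence of CPT (DMSO vehicle).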
uPA generation = qHTS for Inhibitors of Cell Surface uPA Generation. cell surface uPA generation assay, qHTS. Potency, µM (highest dose often 38.3 µM), without a hit: at the highest dose activity change, negative = inhibition, most hits filed as inhibitors. actives 0.31% (n = 330,000). AID 540303, 2011; active means well fitted inhibition curve with a large enough effect; inconclusive means small, poorly fitted or top-dose-only effect; inactive means no such curve, though single readings can be large or run the other way; tested in mouse RAW 264.7 cells; further: potency means the concentration at half of the fitted maximal effect; on the % scale 0 is the no-effect control and ±100 the full control effect; nearly all actives have a fitted effect of over 55% in size
The depositor's hits bear a star; ? = inconclusive; . = not tested or not shown; [ ] = remark or other dose. Hits are enriched below; roughly 16% of the tested compounds scored in any of these assays. Unless noted, the call rests on the fitted dose curve; in most records, active means well fitted curve in the direction sought with a large enough effect; inconclusive means small, poorly fitted or top-dose-only effect, or another doubt; inactive means no such curve, though single readings can be large; an effect the other way counts as inactive or inconclusive.

SMILES	miR-21 reporter	DT40 TDP1 CPT	TDP1 inh	TDP1 cell noCPT	uPA generation
COc1ccc(/C=C2\Sc3ccc(C(=O)NC4CC4)cc3N(C)C2=O)cc1OC	16%	?	7%	?	?
Cc1cc(C)nc(NC(=NCCc2c[nH]c3ccccc23)NC(=O)Nc2ccccc2)n1	26%	?	8%	18µM*	-4%
Cc1cc(CN(Nc2ccccc2)c2ccccc2)cc(C)n1	.	?	.	15µM*	.
O=[N+]([O-])c1ccc2nc(-c3ccccc3)n(OCc3ccc(Cl)cc3)c2c1	-36%	15µM*	.	9.2µM*	3%
O=C(c1ccccc1)c1ccc2nc(-c3ccc(NC(=O)c4ccccc4F)cc3)[nH]c2c1	-15%	3.7µM*	3%	3.3µM*	-9%
C/C(=N\NC(=O)c1csc(C)c1C)c1ccco1	-46%	10µM*	0%	21µM*	-7%
CCCN1CCCc2cc(CN(CCCN3CCOCC3)C(=O)Nc3ccc(Cl)c(Cl)c3)ccc21	-5%	26µM*	11%	7.3µM*	.
CCn1cc(C(=O)NCc2ccc(Cl)cc2)c(=O)c2cc(S(=O)(=O)N(C)C)ccc21	2%	?	.	21µM*	-1%
Cc1ccc(NS(=O)(=O)c2cccc(C(=O)NC3CCN(Cc4ccccc4)CC3)c2)cc1	.	4.1µM*	.	5.8µM*	-4%
O=C(CSc1nc2ccsc2c(=O)n1CC1CCC(C(=O)O)CC1)NCCc1ccc(Cl)cc1 (configuration not stated)	-4%	-20%	4%	11%	-10%
COc1ccccc1CN(C)C(=O)CN1CCN(CC(=O)Nc2ccccc2Cl)CC1	.	23µM*	0%	23µM*	-3%
CN=c1scc(-c2ccc([N+](=O)[O-])cc2)n1/N=C/c1ccco1	-57%	11%	10%	-11%	-3%
COc1ccc(C(=O)Nc2ccccc2N2CCOCC2)cc1S(=O)(=O)N1CCCC1	.	?	2%	18µM*	-6%
C=CC(C)(C)c1[nH]cnc1/C=C1\NC(=O)C(C(C)C)NC1=O (configuration not stated)	27%	12µM*	.	16µM*	?
CN1CCN(NC(=S)NC(C)(C)CC(C)(C)C)CC1	-5%	-14%	5%	?	.
CCS(=O)(=O)N1CCCC(C(=O)NCCCN2CCCC2=O)C1 (configuration not stated)	0%	-8%	-1%	-20%	4%
CC(C)(O)C(=O)NNC(=S)Nc1ccc(F)c(Cl)c1	-4%	5%	3%	11%	-2%
Cc1ccn2cc(-c3cccc(S(=O)(=O)N4CCCC4)c3)nc2c1	-2%	18µM*	2%	23µM*	-2%
COc1ccc(-n2c(N)c(C(=O)NCc3ccco3)c3nc4ccccc4nc32)cc1	8%	?	5%	?	1%
COc1cccc(Nc2nc3cc(C)ccc3nc2NS(=O)(=O)c2ccc(Cl)cc2)c1	19%	5.2µM*	0%	4.1µM*	.
CC(=O)c1cccc(NC(=O)/C=C/c2ccc(S(=O)(=O)N3CCOCC3)cc2)c1	.	?	1%	18µM*	-5%
CCOc1cccc(/C=C(/C#N)c2nc3ccccc3[nH]2)c1OCC(=O)O	-35%	15%	.	-4%	-18%
CCOC(=O)C1CCN(C(=O)c2oc3ccc(S(=O)(=O)N4CC(C)CC(C)C4)cc3c2C)CC1 (configuration not stated)	10%	18µM*	0%	16µM*	-3%
O=C(CSC1CCCCC1)Nc1ccccc1Br	-38%	?	2%	?	0%
O=C(NCc1ccccc1)C(c1ccccc1)n1c(=O)c(-c2cc3ccccc3[nH]2)nc2ccccc21 (configuration not stated)	.	?	.	21µM*	.
SMILES	miR-21 reporter	DT40 TDP1 CPT	TDP1 inh	TDP1 cell noCPT	uPA generation
CCOC(=O)C1=Nc2ccccc2C1=[N+]=[N-]	-1%	4.6µM*	0%	7.3µM*	-9%
COc1cccc(OC)c1C(=O)NC(=S)Nc1ccc2oc(-c3ccncc3)nc2c1	4%	26µM*	3%	23µM*	-1%
Cc1onc(-c2ccccc2)c1NC(=O)N(Cc1ccccc1)C(C)C	-1%	-15%	4%	?	-26%
Cc1ccc(C)c(N2CCN(C(=O)CCCCCn3c(=O)[nH]c4ccccc4c3=O)CC2)c1	26%	?	1%	?	.
CCC[C@@H](CN1CCC[C@H]1CN1C(N)=NC[C@H]1C(C)C)N1C[C@@H](Cc2ccccc2)N(CCCC2CCCC2)C1=N	.	?	-5%	16µM*	0%
Cc1cc(C)c(NC(=O)C2CCN(C(=O)c3ccco3)CC2)c(C)c1	0%	12%	.	-1%	4%
CC(=O)N1c2ccc(S(=O)(=O)N3CCC(C(=O)N4CCN(c5ccc(Cl)cc5)CC4)CC3)cc2CC1C (configuration not stated)	26%	16µM*	2%	5.2µM*	-29%
CC1(OC(=O)C2CCCC2)C(=O)C=C2C=C(c3ccsc3)N(CC3CC3)C=C2C1=O (configuration not stated)	3%	-13%	7%[12.3 µM]	?	16%
O=C(Nc1nc2ccc(S(=O)(=O)N3CCOCC3)cc2s1)c1cccs1	-19%	-7%	.	-25%	-1%
CCC(CO)Oc1cc(NCc2cccc(C)c2)c2ncn(C(C)C)c2c1 (configuration not stated)	.	21µM*	4%	?	6%
C/C(=N\NC(=O)c1c(Cl)cnn1C)c1ccc(NC(=O)c2ccc(Br)o2)cc1	-42%	?	.	-17%	1%
COc1ccc(OCCC(=O)OCC(=O)NCc2ccccc2)cc1	-2%	13%	3%	-4%	8%
c1ccc2c(c1)CCCC2C1=NCCN1 (configuration not stated)	-1%	-26%	3%	-11%	4%
O=C(OC1CC2CC1[C@H]1CCCCN1C2=O)N1CCN(c2ccccc2)CC1 (some centres not stated)	.	2%	.	?	.
COc1ccc(-c2cn3cccnc3n2)cc1Br	-65%	5%	-1%	?	-14%
CCN(c1ccccc1)S(=O)(=O)c1ccc(OC)c(NC(=O)Cc2ccccc2OC)c1	.	23µM*	-2%	23µM*	-4%
O=C(CC(=O)NCc1ccc(Cl)cc1)NCc1ccc(Cl)cc1	5%	2%	7%	-2%	2%
CCC(=O)Nc1nc2ccccc2n1Cc1ccccc1	12%	15µM*	3%	16µM*	.
C=CCS(=O)(=O)c1nc2ccccc2s1	?	16µM*	2%	21µM*	-11%
